These results are taken from paper PMC7862700, “An all-to-all approach to the identification of sequence-specific readers for epigenetic DNA modifications on cytosine”.

Common to all, as to assay: DAPPL (digital affinity profiling via proximity ligation, sequencing); 10 mM Tris-HCl pH 7.5, 50 mM NaCl, 1 mM DTT, 4% glycerol, room temperature, 30 min; GST-TFs on glutathione beads, 16-mer random dsDNA library, 0.1% formaldehyde crosslink after washing; high values mean tight binding
The target of one assay is T1, FEV (Homo sapiens, UniProt Q99581 1-238).
T1 sequence: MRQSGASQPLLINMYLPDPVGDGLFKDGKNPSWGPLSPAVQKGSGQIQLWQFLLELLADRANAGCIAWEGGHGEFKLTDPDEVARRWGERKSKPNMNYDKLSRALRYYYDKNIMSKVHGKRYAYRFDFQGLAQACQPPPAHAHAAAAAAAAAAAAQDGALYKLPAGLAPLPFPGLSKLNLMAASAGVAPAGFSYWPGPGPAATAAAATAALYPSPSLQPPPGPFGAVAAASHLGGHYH
Particulars: protein: recombinant; tags: N-terminal GST; dsDNA, one strand shown. Summed up:
(§1)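 Beads coated with glutathione captured GST-fused human transcription factors that had been expressed in yeast, and the factors were then given DNA barcodes and pooled with a tag-only sample. The pools were incubated with 200 nmole of a random double-stranded 16-mer DNA library in Tris/NaCl/DTT/glycerol buffer for 30 min at room temperature, washed, crosslinked with 0.1% formaldehyde and proximity-ligated with BsaI/T4 ligase at 37 °C for 1 h. PCR amplification and Illumina NextSeq500 sequencing came last. Binding signal is each hexamer's read frequency for a factor divided by its frequency for the tag-only sample.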

In a further assay the target is ETV5 (Homo sapiens, UniProt P41161 1-510). Particulars: protein: recombinant; tags: N-terminal GST; dsDNA, one strand shown. Summed up:
as §1

The target of the next assay is HSF1 (Homo sapiens, UniProt Q00613 1-529). The note with it: protein: recombinant; tags: N-terminal GST; chain copies: 3; dsDNA, one strand shown. An outline of the steps: as §1
Chain of HSF1 (Q00613 whole entry): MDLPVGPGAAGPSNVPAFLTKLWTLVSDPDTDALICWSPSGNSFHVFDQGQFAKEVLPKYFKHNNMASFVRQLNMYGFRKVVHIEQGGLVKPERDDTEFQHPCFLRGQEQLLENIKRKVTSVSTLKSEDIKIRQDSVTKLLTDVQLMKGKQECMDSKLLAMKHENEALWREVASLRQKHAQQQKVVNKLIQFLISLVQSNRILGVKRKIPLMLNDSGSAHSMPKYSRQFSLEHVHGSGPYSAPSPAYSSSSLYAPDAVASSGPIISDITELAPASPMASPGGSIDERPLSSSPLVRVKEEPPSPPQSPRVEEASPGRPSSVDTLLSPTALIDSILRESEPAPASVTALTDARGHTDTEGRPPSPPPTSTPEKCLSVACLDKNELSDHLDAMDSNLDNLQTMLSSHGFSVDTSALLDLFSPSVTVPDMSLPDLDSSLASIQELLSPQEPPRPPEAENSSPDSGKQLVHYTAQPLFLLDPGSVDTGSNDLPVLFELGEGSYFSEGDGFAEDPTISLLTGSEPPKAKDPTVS
In another assay the target is T2, SPIC (Homo sapiens, UniProt Q8N5J4 1-248).
T2 sequence: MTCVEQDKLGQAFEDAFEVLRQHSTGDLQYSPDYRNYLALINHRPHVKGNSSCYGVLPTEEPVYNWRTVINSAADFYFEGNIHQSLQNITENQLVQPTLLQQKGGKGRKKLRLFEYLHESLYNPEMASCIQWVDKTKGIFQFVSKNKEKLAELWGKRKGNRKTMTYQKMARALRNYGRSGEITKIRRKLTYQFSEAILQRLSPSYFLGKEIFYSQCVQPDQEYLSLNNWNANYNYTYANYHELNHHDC
Particulars: protein: recombinant; tags: N-terminal GST; dsDNA, one strand shown. An outline of the steps: as §1

The target in another assay is ELF4 (Homo sapiens, UniProt Q99607 1-663). The note with it: protein: recombinant; tags: N-terminal GST; dsDNA, one strand shown. Summed up: as §1
Chain of ELF4 (Q99607 whole entry): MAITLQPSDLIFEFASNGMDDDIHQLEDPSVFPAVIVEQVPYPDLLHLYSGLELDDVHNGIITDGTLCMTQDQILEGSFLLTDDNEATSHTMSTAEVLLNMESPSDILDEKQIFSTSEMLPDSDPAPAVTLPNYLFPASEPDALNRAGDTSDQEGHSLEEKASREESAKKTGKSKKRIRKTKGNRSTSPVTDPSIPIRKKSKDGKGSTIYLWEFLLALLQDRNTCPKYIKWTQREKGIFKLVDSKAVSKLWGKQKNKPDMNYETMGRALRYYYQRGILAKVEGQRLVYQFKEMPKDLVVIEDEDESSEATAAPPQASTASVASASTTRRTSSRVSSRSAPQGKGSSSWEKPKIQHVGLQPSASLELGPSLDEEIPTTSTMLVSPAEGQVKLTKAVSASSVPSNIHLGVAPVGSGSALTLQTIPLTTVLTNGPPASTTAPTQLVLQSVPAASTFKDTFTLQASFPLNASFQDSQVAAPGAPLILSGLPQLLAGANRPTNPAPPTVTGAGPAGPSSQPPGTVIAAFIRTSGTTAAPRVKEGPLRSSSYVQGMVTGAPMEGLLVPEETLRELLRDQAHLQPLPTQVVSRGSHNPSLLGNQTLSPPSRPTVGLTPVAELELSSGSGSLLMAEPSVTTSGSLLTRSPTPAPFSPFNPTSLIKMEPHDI
The target of another assay is T3, ELK4 (Homo sapiens, UniProt P28324-2 1-405).
T3 sequence: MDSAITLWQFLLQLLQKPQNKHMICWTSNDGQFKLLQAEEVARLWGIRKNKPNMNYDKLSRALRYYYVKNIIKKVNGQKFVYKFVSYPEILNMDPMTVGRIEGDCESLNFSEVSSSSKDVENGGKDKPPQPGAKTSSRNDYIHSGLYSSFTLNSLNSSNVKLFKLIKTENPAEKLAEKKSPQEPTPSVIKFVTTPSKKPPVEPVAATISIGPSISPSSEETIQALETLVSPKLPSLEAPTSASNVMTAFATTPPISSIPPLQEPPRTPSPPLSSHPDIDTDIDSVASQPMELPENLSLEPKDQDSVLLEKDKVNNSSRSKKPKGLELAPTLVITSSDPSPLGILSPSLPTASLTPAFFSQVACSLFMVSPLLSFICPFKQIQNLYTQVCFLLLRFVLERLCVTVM
Particulars: protein: recombinant; tags: N-terminal GST; dsDNA, one strand shown. An outline of the steps:
as §1

The next assay deals with T4, ETV2 (Homo sapiens, UniProt O00321 1-342).
T4 sequence: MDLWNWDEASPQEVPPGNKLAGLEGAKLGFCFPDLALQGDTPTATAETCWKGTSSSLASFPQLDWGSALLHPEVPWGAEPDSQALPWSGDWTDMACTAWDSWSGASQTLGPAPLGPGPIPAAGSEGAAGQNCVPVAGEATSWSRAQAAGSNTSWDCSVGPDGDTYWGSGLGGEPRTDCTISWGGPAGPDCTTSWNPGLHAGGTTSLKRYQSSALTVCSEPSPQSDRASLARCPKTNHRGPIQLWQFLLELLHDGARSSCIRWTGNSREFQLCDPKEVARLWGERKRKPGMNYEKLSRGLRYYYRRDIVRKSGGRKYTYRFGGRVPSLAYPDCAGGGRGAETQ
Particulars: protein: recombinant; tags: N-terminal GST; dsDNA, one strand shown. An outline of the steps:
as §1

For another assay, the target named is T5, ELF3 (Homo sapiens, UniProt P78545 1-371).
T5 sequence: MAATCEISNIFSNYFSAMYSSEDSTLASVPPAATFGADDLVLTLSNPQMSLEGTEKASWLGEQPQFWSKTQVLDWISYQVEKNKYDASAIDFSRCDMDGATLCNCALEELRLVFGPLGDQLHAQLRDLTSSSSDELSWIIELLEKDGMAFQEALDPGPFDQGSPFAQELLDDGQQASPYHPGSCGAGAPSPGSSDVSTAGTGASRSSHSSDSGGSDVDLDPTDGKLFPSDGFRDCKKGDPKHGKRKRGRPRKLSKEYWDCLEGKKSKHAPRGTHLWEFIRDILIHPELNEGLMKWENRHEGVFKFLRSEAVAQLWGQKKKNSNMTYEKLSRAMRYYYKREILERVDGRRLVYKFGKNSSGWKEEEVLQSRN
Particulars: protein: recombinant; tags: N-terminal GST; dsDNA, one strand shown. An outline of the steps:
as §1

A further assay addresses CRX (Homo sapiens, UniProt O43186 1-299). The note with it: protein: recombinant; tags: N-terminal GST; dsDNA, one strand shown. Summed up: as §1
The target of the next assay is ETV1 (Homo sapiens, UniProt P50549 1-477). The note with it: protein: recombinant; tags: N-terminal GST; dsDNA, one strand shown. Summed up: as §1
Chain of ETV1 (P50549 whole entry): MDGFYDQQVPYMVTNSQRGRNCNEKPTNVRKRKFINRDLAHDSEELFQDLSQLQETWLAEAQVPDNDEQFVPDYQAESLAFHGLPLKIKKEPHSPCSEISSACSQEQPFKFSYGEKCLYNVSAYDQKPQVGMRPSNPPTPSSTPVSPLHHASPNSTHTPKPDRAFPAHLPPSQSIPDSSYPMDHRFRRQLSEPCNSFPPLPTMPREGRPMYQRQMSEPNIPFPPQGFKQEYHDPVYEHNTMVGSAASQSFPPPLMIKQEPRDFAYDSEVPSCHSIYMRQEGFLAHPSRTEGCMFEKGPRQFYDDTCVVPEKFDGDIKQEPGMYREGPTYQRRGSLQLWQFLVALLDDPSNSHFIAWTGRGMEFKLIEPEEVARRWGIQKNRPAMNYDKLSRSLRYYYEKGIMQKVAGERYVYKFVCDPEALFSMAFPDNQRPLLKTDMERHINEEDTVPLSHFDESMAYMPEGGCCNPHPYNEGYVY
The target of the next assay is T6, ERF (Homo sapiens, UniProt P50548 1-548).
T6 sequence: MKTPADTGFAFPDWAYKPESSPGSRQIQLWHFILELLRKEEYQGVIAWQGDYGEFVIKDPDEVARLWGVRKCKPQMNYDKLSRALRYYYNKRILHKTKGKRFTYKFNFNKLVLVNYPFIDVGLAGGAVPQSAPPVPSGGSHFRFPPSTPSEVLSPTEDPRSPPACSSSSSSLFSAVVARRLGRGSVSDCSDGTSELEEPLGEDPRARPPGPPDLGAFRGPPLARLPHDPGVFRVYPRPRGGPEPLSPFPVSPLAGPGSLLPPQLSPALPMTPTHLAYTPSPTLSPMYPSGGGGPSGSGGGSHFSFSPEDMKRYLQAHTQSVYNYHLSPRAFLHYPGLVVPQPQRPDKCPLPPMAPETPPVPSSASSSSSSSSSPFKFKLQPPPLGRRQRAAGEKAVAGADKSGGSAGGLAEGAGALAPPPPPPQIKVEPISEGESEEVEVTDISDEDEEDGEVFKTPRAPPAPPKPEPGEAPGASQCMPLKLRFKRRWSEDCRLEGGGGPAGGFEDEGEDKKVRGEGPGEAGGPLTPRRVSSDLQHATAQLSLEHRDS
Particulars: protein: recombinant; tags: N-terminal GST; dsDNA, one strand shown. An outline of the steps: as §1

The next assay addresses T7, ETV3L (Homo sapiens, UniProt Q6ZN32 1-361).
T7 sequence: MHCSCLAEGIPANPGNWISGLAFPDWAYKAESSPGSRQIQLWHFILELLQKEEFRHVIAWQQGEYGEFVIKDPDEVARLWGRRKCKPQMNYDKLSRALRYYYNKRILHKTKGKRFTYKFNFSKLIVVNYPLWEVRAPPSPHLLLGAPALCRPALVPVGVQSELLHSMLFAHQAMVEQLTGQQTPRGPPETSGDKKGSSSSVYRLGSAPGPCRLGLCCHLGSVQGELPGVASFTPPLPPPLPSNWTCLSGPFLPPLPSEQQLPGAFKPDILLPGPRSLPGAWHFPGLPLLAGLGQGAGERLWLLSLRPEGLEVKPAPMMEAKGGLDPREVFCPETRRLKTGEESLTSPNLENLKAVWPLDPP
The note with it: protein: recombinant; tags: N-terminal GST; dsDNA, one strand shown. An outline of the steps: as §1

The next assay concerns the target T8, ETS2 (Homo sapiens, UniProt P15036 1-469).
T8 sequence: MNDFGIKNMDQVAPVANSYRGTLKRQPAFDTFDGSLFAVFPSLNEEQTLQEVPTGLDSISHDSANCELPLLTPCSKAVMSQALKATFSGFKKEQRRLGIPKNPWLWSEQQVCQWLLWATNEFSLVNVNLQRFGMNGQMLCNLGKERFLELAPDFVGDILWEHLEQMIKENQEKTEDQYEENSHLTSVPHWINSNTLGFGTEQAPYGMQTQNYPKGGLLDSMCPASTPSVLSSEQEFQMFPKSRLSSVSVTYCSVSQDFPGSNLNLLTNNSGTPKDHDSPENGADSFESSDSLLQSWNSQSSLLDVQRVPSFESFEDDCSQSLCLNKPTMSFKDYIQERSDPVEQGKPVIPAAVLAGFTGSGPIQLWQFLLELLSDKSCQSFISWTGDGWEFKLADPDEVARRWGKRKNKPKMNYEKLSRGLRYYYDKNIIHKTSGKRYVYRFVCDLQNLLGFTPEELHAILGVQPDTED
The note with it: protein: recombinant; tags: N-terminal GST; dsDNA, one strand shown. An outline of the steps: as §1

The target in another assay is T9, SPDEF (Homo sapiens, UniProt O95238 1-335).
T9 sequence: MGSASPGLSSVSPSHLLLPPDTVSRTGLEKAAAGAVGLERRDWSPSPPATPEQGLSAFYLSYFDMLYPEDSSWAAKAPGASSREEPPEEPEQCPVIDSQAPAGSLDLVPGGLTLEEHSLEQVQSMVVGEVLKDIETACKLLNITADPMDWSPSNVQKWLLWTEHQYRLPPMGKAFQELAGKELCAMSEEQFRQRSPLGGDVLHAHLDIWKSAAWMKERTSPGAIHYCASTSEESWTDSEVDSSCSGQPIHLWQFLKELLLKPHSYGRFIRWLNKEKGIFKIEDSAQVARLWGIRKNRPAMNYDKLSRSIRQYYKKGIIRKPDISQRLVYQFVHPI
Particulars: protein: recombinant; tags: N-terminal GST; dsDNA, one strand shown. An outline of the steps:
as §1

For another assay, the target named is T10, ETV7 (Homo sapiens, UniProt Q9Y603 1-341).
T10 sequence: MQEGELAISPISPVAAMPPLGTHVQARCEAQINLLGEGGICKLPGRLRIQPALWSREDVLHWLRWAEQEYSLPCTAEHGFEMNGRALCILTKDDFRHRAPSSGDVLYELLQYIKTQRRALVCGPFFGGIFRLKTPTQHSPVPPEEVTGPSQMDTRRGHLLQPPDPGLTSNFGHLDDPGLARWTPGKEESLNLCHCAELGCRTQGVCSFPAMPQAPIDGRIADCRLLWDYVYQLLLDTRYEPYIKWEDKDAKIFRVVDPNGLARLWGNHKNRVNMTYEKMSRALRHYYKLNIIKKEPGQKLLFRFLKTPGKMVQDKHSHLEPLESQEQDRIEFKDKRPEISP
The note with it: protein: recombinant; tags: N-terminal GST; dsDNA, one strand shown. Summed up:
as §1

In a further assay the target is T11, ELF5 (Homo sapiens, UniProt Q9UKW6-2 1-255).
T11 sequence: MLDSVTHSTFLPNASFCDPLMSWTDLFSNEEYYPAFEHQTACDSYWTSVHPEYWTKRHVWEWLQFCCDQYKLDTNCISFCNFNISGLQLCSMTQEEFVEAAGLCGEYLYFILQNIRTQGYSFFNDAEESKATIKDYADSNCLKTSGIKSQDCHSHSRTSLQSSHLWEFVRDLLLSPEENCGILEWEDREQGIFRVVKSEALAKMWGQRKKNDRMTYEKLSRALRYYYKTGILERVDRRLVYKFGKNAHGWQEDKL
Particulars: protein: recombinant; tags: N-terminal GST; dsDNA, one strand shown. Summed up: as §1

The target of another assay is T12, ETV3 (Homo sapiens, UniProt P41162-2 1-143).
T12 sequence: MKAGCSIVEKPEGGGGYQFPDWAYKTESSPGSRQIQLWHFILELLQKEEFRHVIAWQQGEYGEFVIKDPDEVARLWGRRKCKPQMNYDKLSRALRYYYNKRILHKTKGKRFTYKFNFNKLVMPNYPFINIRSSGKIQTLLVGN
Particulars: protein: recombinant; tags: N-terminal GST; dsDNA, one strand shown. Summed up:
as §1

Another assay has as its target ETV6 (Homo sapiens, UniProt P41212 1-452). Particulars: protein: recombinant; tags: N-terminal GST; dsDNA, one strand shown. Summed up:
as §1

Chain of ETV6 (P41212 whole entry): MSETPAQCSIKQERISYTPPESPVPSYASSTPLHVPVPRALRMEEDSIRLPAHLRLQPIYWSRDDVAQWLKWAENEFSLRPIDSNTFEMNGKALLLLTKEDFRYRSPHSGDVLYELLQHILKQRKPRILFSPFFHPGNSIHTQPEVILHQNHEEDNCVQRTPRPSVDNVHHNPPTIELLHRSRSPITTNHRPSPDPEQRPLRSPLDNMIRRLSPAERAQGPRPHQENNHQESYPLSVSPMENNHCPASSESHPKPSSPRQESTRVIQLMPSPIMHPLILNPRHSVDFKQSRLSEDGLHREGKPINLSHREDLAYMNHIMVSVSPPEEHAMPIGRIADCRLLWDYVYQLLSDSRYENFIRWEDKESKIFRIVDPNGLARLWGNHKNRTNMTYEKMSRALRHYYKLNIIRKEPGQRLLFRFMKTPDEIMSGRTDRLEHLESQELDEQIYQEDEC
Chain of ETV5 (P41161 whole entry): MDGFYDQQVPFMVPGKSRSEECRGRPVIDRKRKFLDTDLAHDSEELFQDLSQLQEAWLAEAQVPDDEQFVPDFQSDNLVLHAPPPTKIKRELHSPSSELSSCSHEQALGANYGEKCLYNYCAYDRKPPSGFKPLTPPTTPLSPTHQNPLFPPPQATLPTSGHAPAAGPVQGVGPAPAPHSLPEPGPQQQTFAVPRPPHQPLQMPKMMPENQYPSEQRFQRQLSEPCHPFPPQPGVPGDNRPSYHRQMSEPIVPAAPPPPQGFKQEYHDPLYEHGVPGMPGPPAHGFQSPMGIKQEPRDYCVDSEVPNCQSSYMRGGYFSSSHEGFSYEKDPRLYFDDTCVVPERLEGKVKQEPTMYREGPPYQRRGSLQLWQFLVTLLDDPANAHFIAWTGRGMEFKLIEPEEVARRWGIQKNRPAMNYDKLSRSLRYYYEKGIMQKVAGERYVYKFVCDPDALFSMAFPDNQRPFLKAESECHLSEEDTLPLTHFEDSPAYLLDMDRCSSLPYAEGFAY
Chain of CRX (O43186 whole entry): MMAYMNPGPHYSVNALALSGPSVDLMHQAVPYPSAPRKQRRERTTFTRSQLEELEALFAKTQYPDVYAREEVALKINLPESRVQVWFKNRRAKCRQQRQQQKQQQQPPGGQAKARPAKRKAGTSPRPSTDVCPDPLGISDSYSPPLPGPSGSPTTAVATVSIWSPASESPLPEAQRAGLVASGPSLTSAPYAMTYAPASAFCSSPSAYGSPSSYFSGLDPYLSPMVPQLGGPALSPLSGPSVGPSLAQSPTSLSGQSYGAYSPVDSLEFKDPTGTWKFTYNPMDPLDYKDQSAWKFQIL

In the case of TCTGAA, the binding signal in the assay with FEV was 1.21 fold enrichment (6-mer frequency, TF over GST control); with ETV5, 1.09 fold enrichment (6-mer frequency, TF over GST control); with HSF1, 1.23 fold enrichment (6-mer frequency, TF over GST control); with SPIC, 1.2 fold enrichment (6-mer frequency, TF over GST control); with ELF4, 1.2 fold enrichment (6-mer frequency, TF over GST control); in the assay with ELK4 it was 1.14 fold enrichment (6-mer frequency, TF over GST control). Also, the binding signal is 1.17 fold enrichment (6-mer frequency, TF over GST control) with ETV2; 1.18 fold enrichment (6-mer frequency, TF over GST control) with ELF3; 1.21 fold enrichment (6-mer frequency, TF over GST control) with CRX; 1.21 fold enrichment (6-mer frequency, TF over GST control) with ETV1; 1.27 fold enrichment (6-mer frequency, TF over GST control) in the assay with ERF; 1.15 fold enrichment (6-mer frequency, TF over GST control) with ETV3L. For the same sequence, the binding signal in the assay with ETS2 was 1.27 fold enrichment (6-mer frequency, TF over GST control); with SPDEF it was 1.23 fold enrichment (6-mer frequency, TF over GST control); with ETV7 it was 1.07 fold enrichment (6-mer frequency, TF over GST control); in the assay with ELF5, 1.07 fold enrichment (6-mer frequency, TF over GST control); in the assay with ETV3, 1.09 fold enrichment (6-mer frequency, TF over GST control); in the assay with ETV6, 1.16 fold enrichment (6-mer frequency, TF over GST control).
